This is a sample that favours compounds with a hit; in the whole collection about 19% have one here.
DT40 TDP1 no CPT: qHTS for Inhibitors of human tyrosyl-DNA phosphodiesterase 1 (TDP1): qHTS in cells in absence of CPT; actives 15% (n = 420,000); Potency, µM (top dose mostly 46.2 µM), hits mostly inhibitors; AID 686978, 2013; DT40 Tdp1-/- hTDP1 cells, no CPT, ATP luminescence, 48 h; further: nearly all actives have a fitted effect of over 55% in size
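A cellular qHTS used chicken DT40 cells lacking endogenous Tdp1 but carrying stably transfected human TDP1. Compounds were applied without camptothecin, and cell growth kinetics were judged by ATP-dependent luminescence after ≥48 hr.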
TGFb SMAD3 inh: inhibitors of TGF-b signaling; HepG2 CAGA-GFP TGF-b/SMAD3 reporter, GFP fluorescence, 18 h; TGF-beta stimulated, 500 pg/mL final; Potency, µM (highest dose often 46.1 µM), most hits filed as inhibitors; actives 1.2% (n = 410,000); AID 588855; further: nearly all actives have a fitted effect of over 65% in size
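Inhibition was scored as loss of TGF-beta-induced (500 pg/mL final, 18 hours, 37 degrees C) GFP in HEPG2 cells carrying a CAGA-GFP reporter, in DMEM with 1% FBS. Well GFP was summed per cell; Activity was normalised to unstimulated and stimulated DMSO wells, then concentration-response fitting.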
TDP1 inh: TDP1 (human) enzyme inhibition | Q9NUW8 | recombinant TDP1, AlphaScreen DNA substrate cleavage | Potency, µM (series often up to 130 µM), usual class: inhibitors | actives 0.28% (n = 350,000) | AID 485290; further: nearly all actives have a fitted effect of over 40% in size
Target sequence (Q9NUW8 whole entry, looked up): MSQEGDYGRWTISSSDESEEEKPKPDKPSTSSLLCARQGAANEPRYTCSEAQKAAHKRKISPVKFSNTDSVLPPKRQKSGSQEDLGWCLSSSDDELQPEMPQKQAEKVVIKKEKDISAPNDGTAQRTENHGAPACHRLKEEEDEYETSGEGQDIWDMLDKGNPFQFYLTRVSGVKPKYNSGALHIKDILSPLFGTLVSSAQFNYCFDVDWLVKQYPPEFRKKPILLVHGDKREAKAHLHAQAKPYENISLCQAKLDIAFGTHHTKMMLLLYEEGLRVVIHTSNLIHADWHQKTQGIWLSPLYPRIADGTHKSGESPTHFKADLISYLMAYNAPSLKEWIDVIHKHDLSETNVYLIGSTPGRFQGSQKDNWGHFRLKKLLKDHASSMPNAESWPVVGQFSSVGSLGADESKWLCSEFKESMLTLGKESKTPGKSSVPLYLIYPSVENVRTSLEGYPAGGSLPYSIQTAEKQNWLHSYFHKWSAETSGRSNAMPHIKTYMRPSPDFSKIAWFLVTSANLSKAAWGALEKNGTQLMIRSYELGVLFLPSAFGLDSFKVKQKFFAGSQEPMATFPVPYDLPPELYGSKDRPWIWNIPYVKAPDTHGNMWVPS
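Recombinant human Tdp1 (E. coli-expressed, 1 nM final) preincubated with compounds 15 min at room temperature, then 5'-biotin/3'-phosphotyrosine-FITC DNA substrate (15 nM final) added for 5 min. AlphaScreen beads (10 ug/ml final) added 10 min; cleavage lowers signal.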
IL1B secr inh: inhibitors of inflammasome signaling (IL-1 beta secretion) | THP-1 LPS/ATP IL-1B secretion, AlphaLISA, 16 h; hits give low values | activity change, % at 57.5 µM | actives 4.7% (n = 360,000) | AID 743279; in the data active means activity change below about -50%; inconclusive means mostly about -30% to -49%
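Secreted IL-1B measured by AlphaLISA bead assay after 16 h compound exposure of THP-1 cells; compounds (final up to 57.5 uM) added 1 h before LPS (250 ng/mL) and ATP (1.25 mM) stimulation; lower signal means less secretion.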
DT40 TDP1 CPT: growth inhibition of DT40 Tdp1-/-;hTDP1 cells with camptothecin (screen for TDP1 inhibitors); actives 12% (n = 420,000); chicken DT40 Tdp1-/-;hTDP1 cells + 20 nM CPT, ATP luminescence, 48 h; AID 686979; Potency, µM (highest dose often 46.2 µM), hits mostly inhibitors; further: nearly all actives have a fitted effect of over 55% in size
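Chicken DT40 Tdp1-/- cells complemented with human TDP1, 400 cells/well, exposed to compounds plus 20 nM camptothecin for at least 48 h at 37 C; viability read as ATP content by CellTiter-Glo luminescence.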
HepG2 viability: kills HepG2 cells in TGF-b inhibitor counter-screen; HepG2 CAGA-GFP viability, ATP luminescence, 18 h; AID 588856; actives 0.76% (n = 410,000); Potency, µM (highest dose often 46.1 µM), usual class: cytotoxic
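HepG2 CAGA-GFP cells (1000/well, DMEM with 1% FBS) received compound, then TGF-beta at 500 pg/mL final, and were incubated 18 hours at 37 degrees C. Viability was read by CellTiter-Glo luminescence. Media-only wells were set as complete cell-killing and DMSO as no toxicity.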
Each line names hits and unclear results; the compound was inactive in the other large screens. Unless noted, the call rests on the fitted dose curve; in most records, active means well fitted curve in the direction sought with a large enough effect; inconclusive means small, poorly fitted or top-dose-only effect, or another doubt; inactive means no such curve, though single readings can be large; an effect the other way counts as inactive or inconclusive.

Cc1ccc(CNC(=O)Cn2cc(S(=O)(=O)Cc3ccccc3Cl)c3ccccc32)cc1	DT40 TDP1 no CPT 14.6µM, DT40 TDP1 CPT 18.4µM (no result: IL1B secr inh)
O=C(NCC1(N2CCOCC2)CCCC1)c1cnn(-c2nccc(-c3cccs3)n2)c1C1CC1	none (no result: TGFb SMAD3 inh, TDP1 inh, IL1B secr inh, HepG2 viability)
Cc1ccc(Cc2nc3ccccc3nc2SCC(=O)NCCc2ccccc2)cc1	DT40 TDP1 no CPT inconclusive, TGFb SMAD3 inh inconclusive, DT40 TDP1 CPT inconclusive (no result: IL1B secr inh)
C=CCn1c(Cc2cccs2)nnc1SCC(=O)Nc1cc(OC)cc(OC)c1	DT40 TDP1 no CPT 16µM, DT40 TDP1 CPT inconclusive
Cc1ccccc1CN1C(=O)c2ccccc2Sc2ccc(C(=O)N3CCCC3)cc21	DT40 TDP1 no CPT 16.4µM, TGFb SMAD3 inh inconclusive, DT40 TDP1 CPT 20.6µM (no result: IL1B secr inh)
Cc1ccc(Cl)cc1NC(=O)CN(C)S(=O)(=O)c1ccc2c(c1)n(C)c(=O)c(=O)n2C	none (no result: IL1B secr inh)
C=C(C)COc1ccc2c(C)c(CCC(=O)N3C[C@H]4C[C@@H](C3)c3cccc(=O)n3C4)c(=O)oc2c1	DT40 TDP1 no CPT inconclusive (no result: TDP1 inh)
Cc1sc2ncnc(SCC(=O)NC(C)C(C)C)c2c1C (centres undefined)	DT40 TDP1 no CPT 16µM, DT40 TDP1 CPT 16µM
CN(C)CC(=O)c1ccc(-c2ccccc2)cc1	none
c1ccc(CCn2nnnc2C(c2cccs2)N2CCN(Cc3ccc4c(c3)OCO4)CC2)cc1 (centres undefined)	DT40 TDP1 no CPT 23µM, IL1B secr inh inconclusive, DT40 TDP1 CPT inconclusive
Cc1cccc(NC(=O)CCCn2c(C)c3cnn(-c4ccccc4)c(=O)c3c2C)c1C	DT40 TDP1 no CPT inconclusive, TGFb SMAD3 inh inconclusive, DT40 TDP1 CPT 20.6µM (no result: IL1B secr inh)
Cc1ccc(NS(=O)(=O)c2ccc3[nH]c4c(c3c2)CCCCCC4)cc1	DT40 TDP1 no CPT inconclusive, TGFb SMAD3 inh inconclusive, DT40 TDP1 CPT 26µM (no result: IL1B secr inh)
O=C(O)c1ccc(NC(=O)c2ccccc2NC(=O)c2cccc(Br)c2)cc1	DT40 TDP1 CPT inconclusive (no result: TDP1 inh)
COc1nc(N)nc2nc[nH]c12	IL1B secr inh -77 (no result: TDP1 inh)
COc1cc(C(=O)Nc2ccccc2N2CCOCC2)ccc1OCC(=O)N1CCOCC1	none (no result: TDP1 inh)
CCc1ccc(-c2cc(C)no2)cc1S(=O)(=O)Nc1ccc(Cl)cc1	DT40 TDP1 no CPT inconclusive, TGFb SMAD3 inh inconclusive, DT40 TDP1 CPT inconclusive (no result: IL1B secr inh)
CC(C)CC1C(=O)N(Cc2cn(CC3CCCCC3)nn2)CCS(=O)(=O)N1Cc1ccc(-c2cccc(C#N)c2)cc1 (centres undefined)	DT40 TDP1 no CPT inconclusive, DT40 TDP1 CPT 21µM (no result: TDP1 inh)
COc1cc(CN2CCCC(c3nc(-c4ccncc4)ncc3-c3ccccc3)C2)ccc1O (centres undefined)	none (no result: TGFb SMAD3 inh, TDP1 inh, IL1B secr inh, HepG2 viability)
CCCn1c(=N)c(C(=O)NCc2cccnc2)cc2c(=O)n3cc(C)ccc3nc21	none (no result: TDP1 inh, IL1B secr inh)
CC(C)CN1CCc2nc(N3CCN(c4ncccn4)CC3)ncc2C1	DT40 TDP1 CPT inconclusive (no result: IL1B secr inh)
CN1C(=O)CSc2ccc(NC(=O)NCc3ccc(F)cc3)cc21	DT40 TDP1 no CPT inconclusive, DT40 TDP1 CPT inconclusive
CCN(CC)c1ccc(NC(=O)c2ccccn2)cc1S(=O)(=O)Nc1ccccc1OC	DT40 TDP1 no CPT 20.6µM, TGFb SMAD3 inh inconclusive, DT40 TDP1 CPT 16.4µM
CC1CC(=O)N(c2ccc(NCCc3ccc(O)cc3)c([N+](=O)[O-])c2)C1=O (centres undefined)	DT40 TDP1 no CPT 15µM, DT40 TDP1 CPT 16µM
CC1CN(C(=O)c2cccc(S(=O)(=O)N3CCN(c4ccc(F)cc4)CC3)c2)CC(C)O1 (centres undefined)	DT40 TDP1 no CPT inconclusive, DT40 TDP1 CPT 26µM
CC(=O)C1=NN(c2ccccc2)C(c2cccs2)N1c1ccc(N(C)C)cc1 (centres undefined)	DT40 TDP1 no CPT 4µM, TGFb SMAD3 inh inconclusive, IL1B secr inh -72, DT40 TDP1 CPT 2.2µM
Cc1ccc(C(=O)NCCc2nnc3ccc(SCC(=O)Nc4ccccc4F)nn23)cc1	none
Cc1cccc(N2CCCn3c2nc2c3c(=O)n(CCN3CCOCC3)c(=O)n2C)c1	DT40 TDP1 no CPT inconclusive, DT40 TDP1 CPT 20.6µM
O=C(NCCOc1ccccc1Cl)C(=O)c1c[nH]c2ccccc12	DT40 TDP1 no CPT inconclusive, TGFb SMAD3 inh inconclusive, DT40 TDP1 CPT inconclusive
OCCNCc1cc(Br)ccc1OCc1ccccc1	DT40 TDP1 no CPT 16.4µM, IL1B secr inh -58.1, DT40 TDP1 CPT 23.1µM
O=C(NCCSc1c[nH]c2ccccc12)c1ccccc1Cl	DT40 TDP1 no CPT inconclusive (no result: IL1B secr inh)

Screens deposited in PubChem BioAssay by National Center for Advancing Translational Sciences (NCATS).
